SMN2 splice up: SMN2 splice variant enhancement; 210,000 tested, 2.8% active; HEK293 SMN2-luciferase splicing reporter, luminescence, 30-36 h; Potency, µM (top dose mostly 46.1 µM), for the others: at the highest dose activity change, positive = activation, actives largely listed as activators; further: % of control where 0% means no effect; nearly all actives have a fitted effect of over 55% in size
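HEK293 cells carry an SMN2 minigene-luciferase reporter in which exon 7 inclusion puts luciferase in frame. Cells were seeded at 2000 cells/well, attached for 10-12 hours, then exposed to compounds for 30-36 hours at 37C before ONE-Glo luminescence.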
Rab9 promoter act: activators of Rab9 promoter. Potency, µM (titrated, usually from 9.22 µM), inactives show at the top dose activation, negative = inhibition, hits mostly activators. 320,000 tested, 2.8% active. AID 485297. Huh7 Rab9 promoter-luciferase reporter, luminescence, 24 h; further: % of control where 0% means no effect; nearly all actives have a fitted effect of over 60% in size
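Promoter activation is measured as luciferase luminescence in Huh7 cells stably transfected with a Rab9 promoter–luciferase construct, following 24 h compound exposure at 37 °C and 10 min reagent incubation at ambient temperature.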
ELG1 repair inh: inhibitors of ELG1-dependent DNA repair in HEK293T cells; HEK293T ELG1-luciferase reporter, luminescence, 16 h; DNA damage induced by 5-fluorouridine; Potency, µM (series often up to 46.1 µM), without a hit: at the highest dose activity change, negative = inhibition, actives largely listed as inhibitors; 330,000 tested, 2.3% active; AID 504467; further: on the % scale 0 is the no-effect control and ±100 the full control effect; nearly all actives have a fitted effect of over 55% in size
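Step one: seed 2,000 cells per well. Step two: pin-transfer compound or DMSO alongside 5-fluorouridine. Step three: incubate 16 hr, 37 °C, 5% CO2. Step four: add ONE-Glo, wait 30 min, read luminescence.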
FLuc modulator: counter-screen for miR-21 project: firefly luciferase inhibitors or activators | P08659 | purified FLuc, Km substrates, luminescence inhibition | Potency, µM (doses to about 57.5 µM), inactives show top-dose activity change, negative = inhibition, most hits filed as inhibitors | 360,000 tested, 6.9% active;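 further: plate controls were vehicle for no effect and reference inhibitor for full effect; nearly all actives have a fitted effect of over 55% in size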
Target sequence (P08659 whole entry, looked up): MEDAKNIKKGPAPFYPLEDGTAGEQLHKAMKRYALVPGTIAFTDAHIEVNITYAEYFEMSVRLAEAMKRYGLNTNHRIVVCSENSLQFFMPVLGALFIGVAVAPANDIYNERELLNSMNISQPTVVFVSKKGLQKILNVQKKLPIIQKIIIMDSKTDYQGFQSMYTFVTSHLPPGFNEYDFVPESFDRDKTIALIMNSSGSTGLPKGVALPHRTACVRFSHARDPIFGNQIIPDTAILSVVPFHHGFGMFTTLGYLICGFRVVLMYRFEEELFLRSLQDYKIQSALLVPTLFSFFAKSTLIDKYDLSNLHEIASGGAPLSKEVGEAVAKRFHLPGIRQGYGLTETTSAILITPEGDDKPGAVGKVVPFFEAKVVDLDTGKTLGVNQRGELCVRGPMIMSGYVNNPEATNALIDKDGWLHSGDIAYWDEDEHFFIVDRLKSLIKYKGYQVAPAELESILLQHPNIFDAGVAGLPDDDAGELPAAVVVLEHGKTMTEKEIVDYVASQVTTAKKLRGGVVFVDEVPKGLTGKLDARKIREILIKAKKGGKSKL
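Biochemical qHTS of compounds, final roughly 60 µM downward over six points, against 10 nM purified firefly luciferase using Km concentrations of substrates (10 uM D-luciferin, 10 uM ATP) in Tris acetate pH 7.5 buffer; luminescence output.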
NPC1 promoter act: NPC1 promoter activation; Huh7 NPC1 promoter luciferase reporter, 24 h; Potency, µM (titrated, usually from 9.22 µM), for inactives: top-dose activation, hits mostly activators; 320,000 tested, 2.4% active; AID 485313; further: % of control where 0% means no effect; nearly all actives have a fitted effect of over 60% in size
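Huh7 cells stably carrying NPC1 promoter–luciferase, plated in Opti-MEM with 10% FBS for 2 h, were exposed to compound in DMSO for 24 h at 37 °C; luciferase reagent was added for 10 min and luminescence read.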
ELG1 genotoxic: inducers of genotoxicity in HEK293T ELG1-luciferase cells; HEK293T ELG1-luciferase reporter, luminescence, 16 h; Potency, µM (series often up to 46 µM), for the others: at the highest dose activity change, positive = activation, most hits filed as activators; 330,000 tested, 1.3% active; further: % of control where 0% means no effect; nearly all actives have a fitted effect of over 60% in size
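Luminescence read-out: rising ELG1-luciferase signal, reflecting elevated ELG1 protein under genetic stress, flags genotoxic compounds. Cells were treated for 16 hr at 37 °C before ONE-Glo detection.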
The depositor's hits bear a star. An excerpt weighted towards active compounds, which were near 9.2% of everything screened. The call rests on the fitted dose curve; in most records, active means well fitted curve in the direction sought with a large enough effect; inconclusive means small, poorly fitted or top-dose-only effect, or another doubt; inactive means no such curve, though single readings can be large; an effect the other way counts as inactive or inconclusive. Potency means the concentration at half of the fitted maximal effect.

For COC(=O)Nc1ccc(S(=O)(=O)N2CCCC(C(=O)Nc3cccnc3)C2)cc1 (stereo not given) the results were SMN2 splice up 12%, Rab9 promoter act -3%, ELG1 repair inh -24%, FLuc modulator -2%, NPC1 promoter act -3% and ELG1 genotoxic -6%.
For COc1ccc(NC(=O)CSc2nnc(NC(=O)NC3CCCCC3)s2)cc1OC the results were FLuc modulator 2.4µM*.
Screening O=C(c1cccc(Cl)c1)N1CCCc2ccccc21 returned Rab9 promoter act 1%, ELG1 repair inh -19%, FLuc modulator -2%, NPC1 promoter act -3% and ELG1 genotoxic -4%.
Screening COc1cc(/C=C(\C#N)c2nc3ccc(C)cc3[nH]2)ccc1OCc1ccc(C)cc1 returned SMN2 splice up -6% and FLuc modulator 0%.
For CCN(C(=O)c1cnc(NC(C)C)cc1C(F)(F)F)c1ccc(Cl)cc1 the results were Rab9 promoter act 0%, ELG1 repair inh 18µM*, FLuc modulator -2%, NPC1 promoter act 2% and ELG1 genotoxic -15%.
NNC(=O)c1ccc2nc(-c3ccc(Br)cc3)cn2c1 was read as SMN2 splice up 11µM*, Rab9 promoter act 0.5µM*, ELG1 repair inh inconclusive, FLuc modulator 9.5µM*, NPC1 promoter act 0.4µM* and ELG1 genotoxic inconclusive.
Cc1cccc(/C=N/Nc2ccc3ccccc3n2)c1 was read as SMN2 splice up -36%, Rab9 promoter act inconclusive, ELG1 repair inh inconclusive, FLuc modulator 0.076µM*, NPC1 promoter act inconclusive and ELG1 genotoxic 0.23µM*.
`O=C(NCCc1ccc(F)cc1)NC12CC3CC(CC(C3)C1)C2` gave Rab9 promoter act 3.5µM*, ELG1 repair inh inconclusive, FLuc modulator 11µM*, NPC1 promoter act 2.5µM* and ELG1 genotoxic inconclusive.
Screening Cc1ccc(C(=O)Nc2cccc(C(=O)N3CCOCC3)c2)cc1 returned SMN2 splice up inconclusive, Rab9 promoter act 2µM*, ELG1 repair inh inconclusive, FLuc modulator 9.5µM*, NPC1 promoter act 4µM* and ELG1 genotoxic inconclusive.
For CCOc1ccc(C(=O)NCC(=O)OCCCOC(=O)CNC(=O)c2ccc(OCC)cc2)cc1 the results were Rab9 promoter act -2%, ELG1 repair inh -8%, FLuc modulator inconclusive, NPC1 promoter act -4% and ELG1 genotoxic 9%.
`CCOc1ccc(NC(=O)CCC(=O)Nc2nnc(CC)s2)cc1` gave Rab9 promoter act -1%, ELG1 repair inh 0%, FLuc modulator -1%, NPC1 promoter act 19% and ELG1 genotoxic 16%.
Screening CN1CCN(c2ccc(NC(=O)c3cccc(OCc4ccccc4)c3)cc2)CC1 returned SMN2 splice up -14%, Rab9 promoter act 20%, ELG1 repair inh inconclusive, FLuc modulator 7.6µM*, NPC1 promoter act 19% and ELG1 genotoxic 30%.
`O=C(COc1ccccc1)Nc1nccs1` gave SMN2 splice up 5µM*, Rab9 promoter act 3.5µM*, ELG1 repair inh inconclusive, FLuc modulator 11µM*, NPC1 promoter act 1µM* and ELG1 genotoxic inconclusive.
Screening COc1ccc(CCNC(=O)C(=O)NCC2OCCN2S(=O)(=O)c2ccc(OC)c(OC)c2)cc1 (stereo not given) returned Rab9 promoter act 5%, ELG1 repair inh inconclusive, FLuc modulator -13%, NPC1 promoter act 7% and ELG1 genotoxic -3%.
For O=C(c1cnc(N2CCOCC2)c2ccccc12)N1CCN(c2ccc(F)cc2)CC1 the results were FLuc modulator 3%.
For COc1ccccc1Cc1nc2ccccc2nc1SCC(=O)N1CCC(C)CC1 the results were FLuc modulator -11%.
`Oc1cccc(/C=N/NC(=S)Nc2cccnc2)c1O` gave SMN2 splice up -82%, Rab9 promoter act -2%, ELG1 repair inh 21%, FLuc modulator inconclusive, NPC1 promoter act 0% and ELG1 genotoxic inconclusive.

Screens (PubChem BioAssay)
